About 83,000 compounds went through this panel and 20% of them were active in at least one assay; those are over-represented in the sample as a whole.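 Growth was measured after 48 h exposure to one concentration of compound in 96-well plates. Values under 10 count as active.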 Active and inactive are the calls of the source.
How the values were obtained:
Assay in all cases: NCI-60 one-dose screen, 48 h (100 = growth as untreated, 0 = no growth, -100 = all killed)
Settings in all cases: 10 µM
T-47D breast = test system: T-47D breast
BT-549 breast = test system: BT-549 breast
MDA-MB-435 melanoma = test system: MDA-MB-435 melanoma
SW-620 colon = test system: SW-620 colon
MCF7 breast = test system: MCF7 breast
HCT-116 colon = test system: HCT-116 colon
HCC-2998 colon = test system: HCC-2998 colon
KM12 colon = test system: KM12 colon
MDA-MB-468 breast = test system: MDA-MB-468 breast

Measured: growth

O=c1c2ccccc2nc(COc2ccccc2)n1/N=C/c1ccc(N2CCOCC2)cc1
inactive: T-47D breast 92.9% | BT-549 breast 76.8% | MDA-MB-435 melanoma 99.3% | SW-620 colon 97.6% | MCF7 breast 77.6% | HCT-116 colon 52.5% | HCC-2998 colon 99.2% | KM12 colon 90.7% | MDA-MB-468 breast 117%

Brc1ccc(/C=N/Nc2ncnc3sc4c(c23)CCN(Cc2ccccc2)C4)cc1
inactive: T-47D breast 91.6% | BT-549 breast 102% | MDA-MB-435 melanoma 73.5% | SW-620 colon 35% | MCF7 breast 42.8% | HCT-116 colon 33.3% | HCC-2998 colon 91.4% | KM12 colon 50.2%
active: MDA-MB-468 breast -7.6%

COc1ccc(CN2[C@@H](C(=O)NCc3ccc(C(=O)NO)cc3)Cc3c([nH]c4ccccc34)[C@@H]2C2CC2)cc1
inactive: BT-549 breast 43.3% | MCF7 breast 14.1% | HCT-116 colon 12.9% | HCC-2998 colon 25.1% | KM12 colon 20.3%
active: T-47D breast 3.04% | MDA-MB-435 melanoma -42.1% | SW-620 colon -21.5% | MDA-MB-468 breast -3.5%

COc1ccc(/C=C/C(=O)c2ccc(NC(=O)CN3C(=O)NC(C)(c4ccccc4)C3=O)cc2)cc1 (stereo not given)
active: MCF7 breast 4.86%
inactive: T-47D breast 38.6% | BT-549 breast 71.6% | MDA-MB-435 melanoma 16.7% | SW-620 colon 88.8% | HCT-116 colon 12.8% | HCC-2998 colon 102% | KM12 colon 49.3% | MDA-MB-468 breast 49.4%

CC(=O)c1ccc(NC(=O)NCn2c(=O)[nH]c3ccccc3c2=O)cc1
inactive: T-47D breast 83% | BT-549 breast 159% | MDA-MB-435 melanoma 99.6% | SW-620 colon 101% | MCF7 breast 83% | HCT-116 colon 110% | HCC-2998 colon 112% | KM12 colon 103% | MDA-MB-468 breast 92%

CC1=C2C(=C[C@@](C)(CO)[C@@H]2O)/C(=N\N)[C@](C)(O)C12CC2
active: T-47D breast -11.8% | BT-549 breast -71.7% | MDA-MB-435 melanoma -63.8% | SW-620 colon -9.56% | MCF7 breast -6.87% | HCC-2998 colon -76.6% | KM12 colon 7.94% | MDA-MB-468 breast -90.8%
inactive: HCT-116 colon 19.1%

Cc1ccc(-c2cc(C(=O)N=Nc3c(O)[nH]c4ccc(Br)cc34)c3ccccc3n2)cc1
inactive: T-47D breast 75.2% | BT-549 breast 86.3% | MDA-MB-435 melanoma 45.1% | SW-620 colon 34.1% | MCF7 breast 28.5% | HCT-116 colon 27.4% | HCC-2998 colon 45.5% | KM12 colon 49.1% | MDA-MB-468 breast 31.2%

CC(=O)Nc1ccc(-n2cnc3cc(-c4ccc(O)cc4)ccc32)cc1C
active: MDA-MB-435 melanoma -13.2% | MDA-MB-468 breast -7.11%
inactive: T-47D breast 32.6% | BT-549 breast 50.7% | SW-620 colon 44.2% | MCF7 breast 50.9% | HCT-116 colon 70% | HCC-2998 colon 60.7% | KM12 colon 22.1%

CCOC(=O)C(Cc1ccccc1)N1C(=O)/C(=C/N2N=C(c3ccc(OC)cc3)CC2c2ccc3ccccc3c2)SC1=S (stereo not given)
inactive: T-47D breast 14.6% | MDA-MB-435 melanoma 16.3% | SW-620 colon 13.4%
active: BT-549 breast -6.78% | MCF7 breast 0.163% | HCT-116 colon 7.1% | HCC-2998 colon -92% | KM12 colon 9.78% | MDA-MB-468 breast -34.1%

Nc1nnc(-c2c[nH]c3ncccc23)c(-c2c[nH]c3ccc(Br)cc23)n1
inactive: T-47D breast 22.4% | BT-549 breast 38.6% | MDA-MB-435 melanoma 47.2% | SW-620 colon 54.9% | MCF7 breast 22.5% | HCT-116 colon 21.9% | HCC-2998 colon 74.5% | KM12 colon 39.3% | MDA-MB-468 breast 50.4%

COc1ccc(-c2cc(C(=O)N=Nc3c(O)[nH]c4ccccc34)c3ccccc3n2)cc1
inactive: T-47D breast 12.1% | BT-549 breast 72.9%
active: MDA-MB-435 melanoma 0.986% | SW-620 colon -30.2% | MCF7 breast -49.6% | HCT-116 colon -43.3% | HCC-2998 colon -16.4% | KM12 colon -11.1% | MDA-MB-468 breast -31.7%

CCOP(=O)(OCC)O[C@H]1CCC(=O)[C@@H]2[C@H]1[C@H]1C[C@@H]3[C@@]4(C)CCCC(C)(C(=O)OC)[C@@H]4CC[C@@]23C=C1C(C)C (stereo not given in full)
active: MDA-MB-468 breast 7.96%
inactive: T-47D breast 42.1% | BT-549 breast 54.9% | MDA-MB-435 melanoma 52% | SW-620 colon 56.1% | MCF7 breast 33.2% | HCT-116 colon 32.8% | HCC-2998 colon 58.9% | KM12 colon 50.9%

CC(=O)c1ccc(Nc2nc(SCCC(C)C)nc(-c3ccc(F)cc3)c2C#N)cc1
inactive: T-47D breast 68.3% | BT-549 breast 56.7% | MDA-MB-435 melanoma 73.8% | SW-620 colon 68.5% | MCF7 breast 59.6% | HCT-116 colon 22% | HCC-2998 colon 83.4% | KM12 colon 81.8% | MDA-MB-468 breast 69%

Cc1ccc(-c2nc(Nc3ccccc3C(=O)O)c3ccccc3n2)cc1
inactive: T-47D breast 10.7% | MDA-MB-435 melanoma 23.4% | SW-620 colon 14.5%
active: BT-549 breast -23.5% | MCF7 breast 7.7% | HCT-116 colon 6.7% | HCC-2998 colon 5.44% | KM12 colon 8.37% | MDA-MB-468 breast -26.9%

COc1ccc2ncc(C#Cc3cncc(C(=O)Nc4ccc(CN5CCN(C)CC5)c(C(F)(F)F)c4)c3)n2n1
inactive: T-47D breast 61.8%
active: BT-549 breast -75.7% | MDA-MB-435 melanoma -89.6% | SW-620 colon -72.4% | MCF7 breast -71.7% | HCT-116 colon -43.6% | HCC-2998 colon -95.8% | KM12 colon -95% | MDA-MB-468 breast -91.1%

From PubChem BioAssay (NCI)
